# SARS PLP yeast: SARS-CoV PLP inhibition in yeast; 330,000 compounds, 0.19% hits; Potency, µM (doses to about 32.9 µM), inactives show at the top dose activity, positive = growth rescue, most hits filed as activators; AID 485353; S. cerevisiae expressing SARS-CoV PLpro, growth rescue; calls by dose curve; note: 0% is about no effect; nearly all actives have a fitted effect of over 55% in size
# LmPK inhibitor: LmPK (Leishmania mexicana) enzyme inhibition. Q27686. purified LmPK, Kinase-Glo ATP luminescence, 1 h. Potency, µM (top dose mostly 57.5 µM), without a hit: top-dose activity change, negative = inhibition, hits mostly inhibitors. 290,000 compounds, 0.37% hits. AID 1721; note: % is set by controls: 0 for no effect and ±100 for the full control effect
# Target sequence (Q27686 whole entry, looked up): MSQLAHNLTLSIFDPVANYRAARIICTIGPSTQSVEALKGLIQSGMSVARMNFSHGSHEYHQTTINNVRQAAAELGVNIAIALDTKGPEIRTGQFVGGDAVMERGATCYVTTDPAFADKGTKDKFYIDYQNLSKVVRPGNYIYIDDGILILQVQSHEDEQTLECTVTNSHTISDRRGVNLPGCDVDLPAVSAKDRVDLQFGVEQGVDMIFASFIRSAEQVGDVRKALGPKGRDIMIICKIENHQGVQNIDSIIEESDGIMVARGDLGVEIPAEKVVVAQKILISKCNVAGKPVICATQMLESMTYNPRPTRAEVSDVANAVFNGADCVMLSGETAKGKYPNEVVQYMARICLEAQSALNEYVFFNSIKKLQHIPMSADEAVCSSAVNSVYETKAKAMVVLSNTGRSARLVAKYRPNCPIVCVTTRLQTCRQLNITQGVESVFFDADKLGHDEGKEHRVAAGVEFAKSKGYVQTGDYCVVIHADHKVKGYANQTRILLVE
#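 In 50 mM imidazole pH 7.2 with 7 mM MgCl2, LmPK (0.1 nM) turned over PEP (0.5 mM) and ADP (0.1 mM) for 1 h at room temperature. Luciferase read-out of ATP.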
# TbPYK inhibitor: inhibitors of Trypanosoma brucei pyruvate kinase; Q57TT1; TbPYK enzyme, Kinase-Glo Plus ATP luminescence, 45 min; Potency, µM (top dose mostly 76.8 µM), for inactives: at the highest dose activity, negative = inhibition, usual class: inhibitors; 410,000 compounds, 0.12% hits; note: % is set by controls: 0 for no effect and ±100 for the full control effect; nearly all actives have a fitted effect of over 50% in size
#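 Enzyme and substrate buffer are dispensed first and compound is pin-transferred. ADP at 130 uM final then starts the reaction, which runs 45 min at room temperature. Detection reagent is added for 10 min before luminescence is imaged.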
# NS1 function inh: inhibitors of influenza NS1 protein function; Potency, µM (top dose mostly 46.1 µM), for the others: top-dose activity, positive = more growth; 270,000 compounds, 0.4% hits; calls by dose curve; note: actives are rising curves; nearly all actives have a fitted effect of over 50% in size
#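 Read-out: OD600 growth recovery of NS1-expressing budding yeast. Cells grown overnight at 30C in -URA glucose medium, washed, resuspended and diluted 1:100 in 2% galactose assay medium, pH 6.0. Same strain lacking NS1 served as positive control.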
# RE007 growth inh: less growth of the S. pombe RE007 Vpr strain. 360,000 compounds, 0.21% hits. S. pombe RE007 Vpr strain, BacTiter-Glo ATP luminescence, 24 h. AID 651644. Potency, µM (doses to about 92.2 µM), for inactives: at the highest dose activity change, negative = less growth, actives largely listed as inhibitors; active = well fitted falling curve with a large enough effect; inconclusive = small, poorly fitted or top-dose-only effect; inactive = no such curve, though single readings can be large or run the other way; note: % is set by controls: 0 for no effect and ±100 for the full control effect; nearly all actives have a fitted effect of over 50% in size
#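 Fission yeast strain RE007, carrying one chromosomally integrated HIV-1 vpr copy, was seeded at OD 0.01 in PMG+AL medium with 23 nL pinned compound. After 24 h at 30 °C and 99% humidity, viability was read by BacTiter-Glo luminescence.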
# Sm TGR block: blocks Schistosoma mansoni thioredoxin glutathione reductase. AID 485364. 360,000 compounds, 3% hits. purified TGR, DTNB reduction, TNB absorbance 405 nm. Q962Y6. Potency, µM (doses to about 114 µM), inactives show at the top dose activity change, negative = inhibition, most hits filed as inhibitors; note: % is set by controls: 0 for no effect and ±100 for the full control effect; nearly all actives have a fitted effect of over 60% in size
#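 First, TGR (20 nM dispensed) and NADPH were mixed with compound. Second, a 15 min room-temperature incubation followed. Third, further NADPH and then DTNB were added to start the reaction. Finally, TNB absorbance was monitored kinetically.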
# The depositor's hits bear a star; ? = inconclusive; . = not tested or not shown; [ ] = remark or other dose. The list is not random: actives were taken first. Their share in the collection is about 3.3%. Unless noted, calls come from the whole dose curve; as a rule, active = well fitted curve in the direction sought with a large enough effect; inconclusive = small, poorly fitted or top-dose-only effect, or another doubt; inactive = no such curve, though single readings can be large; an effect the other way counts as inactive or inconclusive. Potency is the fitted concentration of half-maximal effect.
SMILES,SARS PLP yeast,LmPK inhibitor,TbPYK inhibitor,NS1 function inh,RE007 growth inh,Sm TGR block
COc1cc2[nH]c3c(Cl)ncnc3c2cc1OC,-4%,-1%,-13%,-6%,5%,3%
COc1ccc(OC)c(NC(=O)CCNS(=O)(=O)c2cccc3nonc23)c1,-2%,0%,6%,11%,8%,-6%
Cc1ccc(-c2nc(CS(=O)CC(=O)NCc3ccccc3)c(C)o2)cc1 (stereo not drawn),8%,1%,-7%,4%,-6%,40µM*
Brc1ccc(Nc2c3c(nc4nncn24)CCC3)cc1,.,.,-7%,.,.,35µM*
CN(CC(=O)NC1(C)CCS(=O)(=O)C1)S(=O)(=O)c1ccc(Cl)cc1 (stereo not drawn),-8%,.,2%,.,2%,1%
COc1ccc(S(=O)(=O)Nc2ccc(O)c3ccccc23)cc1,-29%,15%,-19%,?,-23%,20µM*
CCNC(=S)NNC(=O)c1cccn(Cc2ccc(Cl)cc2Cl)c1=O,?,7%,?,?,-2%,-2%
O=C(CSc1nnc(-c2ccco2)n1Cc1ccccc1)c1ccccc1,4%,2%,-19%,-24%,6%,45µM*
O=C(O)CCc1ccc(-c2ccc(Br)cc2)n1-c1ccc(O)cc1,-2%,-10%,1%,1%,-19%,28µM*
CCOC(=O)[C@]12Cc3cc(Cl)ccc3[C@H]1N(C1CCCCC1)C(=O)c1cc(OC)ccc12,.,.,-1%,.,63µM*,.
C(/C=C\c1ccccc1)=Nc1ccc2c(c1)Cc1ccccc1-2,.,.,.,-1%,.,.
Cc1c(C)c2c(c(C)c1OC(=O)CCC(=O)OCCO)CC[C@](C)(CCC[C@H](C)CCC[C@H](C)CCCC(C)C)O2,.,.,4%,.,.,.
CCc1cccc(C)c1NC(=O)CN(C)S(=O)(=O)c1cccc2nsnc12,.,.,-6%,.,.,25%
Cc1nc(NS(=O)(=O)c2ccccc2)sc1NC(=O)Nc1ccccc1,0%,5%,-9%,8%,-1%,.
COc1cc(OC)c(NS(=O)(=O)c2c(C(=O)N3CCC(C)CC3)c(C)n(C)c2C)cc1Cl,.,.,1%,.,.,-7%
CCN(CC)c1ccc(C2Nc3cccc4cccc(c34)N2)c(O)c1,-8%,0%,-9%,9%,14%,22µM*
O=C(CCS(=O)(=O)c1ccccc1)Nc1ccc2c(c1)OCO2,-2%,-3%,2%,4%,1%,20µM*
CCCCn1nnc(N(C(=O)c2cccs2)C(=O)c2cccs2)n1,-1%,-5%,-10%,-43%,-27%,4.5µM*
Cc1sc2c(c1C)CN(CCN1CCOCC1)CN2C(=O)c1ccccc1,0%,0%,-7%,.,-14%,79µM*
CCOc1ccc(OCC)c(NC(=O)c2cc(S(=O)(=O)N3CCc4ccccc43)cn2C)c1,.,.,7%,.,.,-2%
CCCCCCCCCCCCCCCC(=O)OC(C)C,.,.,-9%,.,.,.
COc1ccccc1Nc1nc(N)nc(CSC(=S)N2CCCCC2C)n1 (stereo not drawn),13µM*,5%,1%,-7%,-11%,8%
Nc1nc(SCc2ccc(Cl)cc2Cl)nc2nc3c(cc12)CCCC3,3%,2%,-2%,7%,-13%,-7%
CCOc1ccc(-c2cc3c(=O)n(CC(=O)Nc4cc(F)ccc4C)ccn3n2)cc1,.,.,-1%,.,.,5%
O=C(N/N=C/c1c(Cl)cccc1Cl)c1cccc(F)c1,?,5%,-16%,-6%,-10%,35µM*
SMILES,SARS PLP yeast,LmPK inhibitor,TbPYK inhibitor,NS1 function inh,RE007 growth inh,Sm TGR block
CC(C)Cc1nc(S(=O)(=O)c2ccc(Cl)cc2)c(N2CCOCC2)o1,4%,3%,-18%,7%,2%,2.2µM*
O=C(CN1CCN(Cc2ccccc2)CC1)Nc1ccc(Cl)cn1,-2%,0%,8%,-18%,8%,-33%
CCCCN(Cc1ccco1)S(=O)(=O)c1ccc(-c2ccc(=O)[nH]n2)s1,-5%,3%,-3%,-6%,14%,25µM*
O=C(Nc1ccc(Cl)c(C(F)(F)F)c1)C(Cc1ccccc1)NS(=O)(=O)c1cccc2nsnc12 (stereo not drawn),.,.,-9%,.,.,-3%
OC[C@@H](O)[C@H](O)C(/C=N/Nc1ccccc1)=N\Nc1ccccc1,2%,3%,-8%,-7%,114%,20µM*
COc1ccccc1OC(C)C(=O)Nc1ccc(-c2nc3ccccc3s2)cc1 (stereo not drawn),.,.,-3%,.,.,8%
O=C(/C=C/c1ccco1)Nc1ccc(-c2nc3ccccc3[nH]2)cc1,8%,-4%,1%,15%,22%,-18%
C=Cc1ccc(Cn2c(C(=O)O)c(CNCc3cc(OC)ccc3OC)c3ccc(C)cc32)cc1,.,.,4%,.,.,3%
O=C(/C=C/c1cccnc1)c1ccc(O)cc1,0%,-13%,-5%,3%,-2%,45µM*
Cc1ccc(C)c(NC(=O)c2nnn(Cc3ccc(F)cc3Cl)c2N)c1,.,.,-1%,.,.,10%
O=C(C1=NNCC1c1ccccc1)C1OC1c1ccccc1 (stereo not drawn),-1%,4%,-6%,8%,-5%,22µM*
O=C(/C=C/c1cccnc1)c1ccc([N+](=O)[O-])cc1,-20%,3%,4%,-7%,2%,8.9µM*
CCc1nnc(N/N=C/c2ccccc2F)n1N,-2%,1%,3%,.,-11%,1%
COc1cc([N+](=O)[O-])cc(/C=N/NC(=O)C(C)Nc2ccccc2C)c1O (stereo not drawn),22µM*,4%,1%,9%,.,-19%
Brc1ccc(-c2ccc(CNCCSc3nnnn3-c3ccccc3)o2)cc1,.,.,-7%,.,.,18µM*
Cc1cc(C)c2c(=O)cc(C(=O)Nc3ccccc3C(F)(F)F)oc2c1,.,.,11%,.,.,1%
CN(C)c1ccc(CN(Cc2ccco2)C(=O)COc2ccc(F)cc2)cc1,.,.,1%,.,.,3%
O=C(Nc1cccc2cccnc12)[C@@H]1[C@@H](C(=O)O)[C@H]2CC[C@@H]1O2,.,.,.,0%,.,.
CCCCCCSc1nc(O)c(C2OC(=O)c3c2ccc(OC)c3OC)c(=O)n1-c1ccccc1 (stereo not drawn),3%,2%,-20%,?,-9%,13µM*
CCCCNC(=O)c1ccc2nc(-c3ccco3)c(-c3ccco3)nc2c1,12%,3%,?,?,-6%,7.9µM*
Cc1cc(SCC(=O)Nc2ccc(C(F)(F)F)cc2)nc(=O)[nH]1,.,.,4%,.,.,-5%
Cc1ccc(-c2ccc(C(=O)NCc3ccc(Cl)cc3)o2)c2ccccc12,-21%,0%,-12%,-42%,-1%,14µM*
O=C1C(=O)c2ccccc2-c2ccccc21,-54%,-5%,0%,-39%,?,?

# Screening results from PubChem.
